Records with an inconclusive call do not appear. Calls of active or inactive are those of the source. The call rests on the fitted dose curve; in most records, active means well fitted curve in the direction sought with a large enough effect; inconclusive means small, poorly fitted or top-dose-only effect, or another doubt; inactive means no such curve, though single readings can be large; an effect the other way counts as inactive or inconclusive. Numbered stars: 1 amine (or outer) side, 2 acyl side, 3 side chain; on linkers, the order of the positions; unused ones are H or OH. Bridge positions count the residues as written; N and C are the ends. Square brackets hold non-standard residues; d marks the D form. Peptide text beside a SMILES is read from it. I, II: the chains in the order shown. Actinocin(9to1) = Cc1c2oc3c(C)ccc(C(=O)[*:1])c3nc-2c(C(=O)[*:2])c(N)c1=O; NMeV = CN[C@H](C(=O)O)C(C)C; Sar = CNCC(=O)O
tested on: not listed separately; assay: Cellular Toxicity (caspase-3) NIH 3T3 (AID 666); settings: NIH 3T3 caspase-3 activation, apoptosis/toxicity; series mostly up to 92.2 µM; caspase-3 activation: at the top concentration; further: potency means the concentration at half of the fitted maximal effect;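 on caspase-3 activation: 0% = DMSO basal and 100% = 100 µM tamoxifen stimulation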
How it was run: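 Concentration-response qHTS in NIH 3T3 mouse fibroblasts scores caspase-3/7 activation as rising luminescence after 16 hr compound exposure. Signals are scaled between DMSO-only and 100 uM tamoxifen.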

SMILES | caspase-3 activation | Potency
C=C(CC)C(=O)c1ccc(OCC(=O)O)c(Cl)c1Cl | -8.58% (inactive) | 
C=CCc1ccc(O)c(OC)c1 | -4.76% (inactive) | 
NC(=NCCCCCCN=C(N)/N=C(\N)Nc1ccc(Cl)cc1)/N=C(\N)Nc1ccc(Cl)cc1 | 2.71% (inactive) | 
CC(O)C(=O)O (stereo unspecified) | 3.86% (inactive) | 
CC(=O)O[C@]1(C(C)=O)CC[C@H]2[C@@H]3C[C@H](C)C4=CC(=O)CC[C@]4(C)[C@H]3CC[C@@]21C | 15.1% (inactive) | 
Nc1ccc(C(=O)O)cc1 | -0.394% (inactive) | 
Oc1c(I)cc(Cl)c2cccnc12 |  | 12.6 µM (active)
CN(C)/N=N/c1nc[nH]c1C(N)=O | 2.03% (inactive) | 
COc1cccc2c1C(=O)c1c(O)c3c(c(O)c1C2=O)C[C@@](O)(C(=O)CO)C[C@@H]3O[C@H]1C[C@H](N)[C@H](O)[C@H](C)O1 |  | 0.398 µM (active)
COc1cccc2c1C(=O)c1c(O)c3c(c(O)c1C2=O)C[C@@](O)(C(C)=O)C[C@@H]3O[C@H]1C[C@H](N)[C@H](O)[C@H](C)O1 |  | 31.6 µM (active)
Oc1ccc(Cl)cc1Sc1cc(Cl)ccc1O | 2.97% (inactive) | 
O=C1OC(c2ccc(O)cc2)(c2ccc(O)cc2)c2ccccc21 | 3.63% (inactive) | 
C[C@]12CC[C@@H]3c4ccc(O)cc4CC[C@H]3[C@@H]1CC[C@@H]2O | 2.34% (inactive) | 
Oc1c(Cl)cc(Cl)cc1Sc1cc(Cl)cc(Cl)c1O | -3.04% (inactive) | 
CC/C(=C(/CC)c1ccc(O)cc1)c1ccc(O)cc1 | -2.83% (inactive) | 
Cc1c2oc3c(C)ccc(C(=O)N[C@@H]4C(=O)N[C@H](C(C)C)C(=O)N5CCC[C@H]5C(=O)N(C)CC(=O)N(C)[C@@H](C(C)C)C(=O)O[C@@H]4C)c3nc-2c(C(=O)N[C@@H]2C(=O)N[C@H](C(C)C)C(=O)N3CCC[C@H]3C(=O)N(C)CC(=O)N(C)[C@@H](C(C)C)C(=O)O[C@@H]2C)c(N)c1=O (I: T[dV]P[Sar][NMeV] / II: T[dV]P[Sar][NMeV]; ester I:1-I:C, II:1-II:C; linker I:N-II:N via Actinocin(9to1)) |  | 0.0251 µM (active)
COC1=CC(=O)C[C@@H](C)[C@]12Oc1c(Cl)c(OC)cc(OC)c1C2=O | 4.04% (inactive) | 
O=c1ccc2ccccc2o1 | 1.16% (inactive) | 
CCCCCCc1ccc(O)cc1O | -1.57% (inactive) | 
O=C(O)CCCCC(=O)O | 2.14% (inactive) | 
CC(=O)Oc1ccc(C(c2ccc(OC(C)=O)cc2)c2ccccn2)cc1 | -1.39% (inactive) | 

tested on: not listed separately; assay: Cellular Toxicity (caspase-3) Renal Proximal Tubule (AID 667); settings: renal proximal tubule cells, primary cells freshly taken from rat, solvent-only wells 0%, staurosporine 100%; series mostly up to 91.7 µM; caspase-3 activation: at the top concentration;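 further: cells exposed to compound for 16 hours at 37 °C before detection; 0% = DMSO basal and 100% = 10 µM staurosporine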
How it was run: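 Caspase-Glo 3/7 read-out, rat primary kidney proximal tubule cells. Compound exposure 16 h, 37 °C; detection after 1 h at RT. Activity scaled to DMSO and 10 uM staurosporine.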

SMILES | caspase-3 activation
C=C(CC)C(=O)c1ccc(OCC(=O)O)c(Cl)c1Cl | -5.48% (inactive)
C=CCc1ccc(O)c(OC)c1 | 6.07% (inactive)
NC(=NCCCCCCN=C(N)/N=C(\N)Nc1ccc(Cl)cc1)/N=C(\N)Nc1ccc(Cl)cc1 | -1.8% (inactive)
CC(O)C(=O)O (stereo unspecified) | -4.35% (inactive)
CC(=O)O[C@]1(C(C)=O)CC[C@H]2[C@@H]3C[C@H](C)C4=CC(=O)CC[C@]4(C)[C@H]3CC[C@@]21C | -0.566% (inactive)
Nc1ccc(C(=O)O)cc1 | -1.4% (inactive)
Oc1c(I)cc(Cl)c2cccnc12 | -0.512% (inactive)
CN(C)/N=N/c1nc[nH]c1C(N)=O | -7.28% (inactive)
COc1cccc2c1C(=O)c1c(O)c3c(c(O)c1C2=O)C[C@@](O)(C(=O)CO)C[C@@H]3O[C@H]1C[C@H](N)[C@H](O)[C@H](C)O1 | 8.39% (inactive)
Oc1ccc(O)cc1 | -5.9% (inactive)
Oc1ccc(Cl)cc1Sc1cc(Cl)ccc1O | -0.754% (inactive)
O=C1OC(c2ccc(O)cc2)(c2ccc(O)cc2)c2ccccc21 | -0.32% (inactive)
C[C@]12CC[C@@H]3c4ccc(O)cc4CC[C@H]3[C@@H]1CC[C@@H]2O | 8.88% (inactive)
Oc1c(Cl)cc(Cl)cc1Sc1cc(Cl)cc(Cl)c1O | 7.12% (inactive)
CC/C(=C(/CC)c1ccc(O)cc1)c1ccc(O)cc1 | 8.31% (inactive)
COC1=CC(=O)C[C@@H](C)[C@]12Oc1c(Cl)c(OC)cc(OC)c1C2=O | 4.29% (inactive)
O=c1ccc2ccccc2o1 | -4.07% (inactive)
CCCCCCc1ccc(O)cc1O | -0.437% (inactive)
O=C(O)CCCCC(=O)O | 3.38% (inactive)
CC(=O)Oc1ccc(C(c2ccc(OC(C)=O)cc2)c2ccccn2)cc1 | -3.36% (inactive)

target: Guanine nucleotide-binding protein G(i) subunit alpha-1 (Homo sapiens) (UniProt P63096); assay: qHTS Assay for Inhibitors of RGS12 GoLoco Motif Activity (Green Fluorophore) (AID 879); settings: Galphai1/FITC-RGS12 GoLoco peptide, fluorescence polarization; series mostly up to 57.1 µM; activity, negative = inhibition: at the top concentration;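 further: 0% = labeled peptide with Gαi1 and full inhibition = labeled peptide alone without protein; negative values mean loss of peptide binding seen as reduced polarization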
How it was run: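 Fluorescence polarization assay: 50 nM Gαi1 with 10 nM FITC-labeled RGS12 GoLoco peptide in 10 mM Tris pH 7.5, 150 mM NaCl, 0.1 mM GDP, 0.05% NP40, 10 min at room temperature with compound.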

Guanine nucleotide-binding protein G(i) subunit alpha-1 (Homo sapiens), sequence (P63096 whole entry, looked up): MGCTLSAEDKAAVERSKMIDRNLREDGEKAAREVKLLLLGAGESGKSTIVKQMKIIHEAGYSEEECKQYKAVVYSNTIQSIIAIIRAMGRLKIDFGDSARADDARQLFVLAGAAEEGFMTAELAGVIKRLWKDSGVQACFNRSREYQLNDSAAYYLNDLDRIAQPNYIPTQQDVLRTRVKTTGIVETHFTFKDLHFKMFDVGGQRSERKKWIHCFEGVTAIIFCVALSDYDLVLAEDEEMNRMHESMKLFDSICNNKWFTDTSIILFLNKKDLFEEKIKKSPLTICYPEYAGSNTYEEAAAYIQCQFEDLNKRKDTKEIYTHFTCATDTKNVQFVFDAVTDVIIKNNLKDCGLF

SMILES | activity, negative = inhibition
Oc1ccc(O)cc1 | -19% (inactive)
CN1CCC[C@@H]1c1cccnc1 | -9.16% (inactive)
CN1[C@@H]2CC[C@H]1CC(OC(=O)c1c[nH]c3ccccc13)C2 (stereo partly specified) | 6.58% (inactive)
CC(C)COC(=O)OCN1C(=O)CN(CCN2CC(=O)N(COC(=O)OCC(C)C)C(=O)C2)CC1=O | -19.1% (inactive)
Nc1cc(Cl)c(NC2=NCCN2)c(Cl)c1 | 4.65% (inactive)
C[C@]12CC[C@@H]3c4ccc(O)cc4CC[C@H]3[C@@H]1CC[C@@H]2O | -4.91% (inactive)
C[C@@H]1C(=O)NC2=Nc3cccc(Cl)c3CN21 | -1.48% (inactive)

target: Cytochrome P450 3A4 (Homo sapiens) (UniProt P08684); assay: qHTS Assay for Inhibitors and Substrates of Cytochrome P450 3A4 (AID 884); settings: recombinant CYP3A4, Luciferin-PPXE luminescence; series mostly up to 57.1 µM; activity change, negative = inhibition: at the top concentration; further: nearly all actives have a fitted effect of over 50% in size; further: potency means the concentration at half of the fitted maximal effect; on activity change, negative = inhibition: on the % scale 0 is the no-effect control and ±100 the full control effect
How it was run: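 20 nM human CYP3A4 with 25 uM Luciferin-PPXE (at KM) in 200 mM KPO4, preincubated 10 min with compound; NADPH regeneration started a 60 min RT reaction. Luciferin detected by luminescence, normalized to 57 uM ketoconazole as full inhibition.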

Cytochrome P450 3A4 (Homo sapiens), sequence (P08684 whole entry, looked up): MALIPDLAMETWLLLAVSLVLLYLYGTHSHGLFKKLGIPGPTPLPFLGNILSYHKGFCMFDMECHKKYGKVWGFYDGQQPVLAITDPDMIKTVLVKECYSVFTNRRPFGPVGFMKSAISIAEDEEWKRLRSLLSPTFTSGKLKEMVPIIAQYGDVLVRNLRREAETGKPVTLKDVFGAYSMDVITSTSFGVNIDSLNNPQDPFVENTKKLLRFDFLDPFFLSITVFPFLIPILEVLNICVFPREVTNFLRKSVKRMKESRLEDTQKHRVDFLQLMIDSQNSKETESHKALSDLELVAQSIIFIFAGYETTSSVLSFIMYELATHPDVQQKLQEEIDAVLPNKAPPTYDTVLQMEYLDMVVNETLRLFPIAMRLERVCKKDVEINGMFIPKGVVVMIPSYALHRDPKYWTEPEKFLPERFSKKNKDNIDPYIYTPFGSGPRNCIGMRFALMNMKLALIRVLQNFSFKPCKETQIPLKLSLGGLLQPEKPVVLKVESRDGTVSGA

SMILES | activity change, negative = inhibition | Potency
C=C(CC)C(=O)c1ccc(OCC(=O)O)c(Cl)c1Cl | -1.13% (inactive) | 
CC(O)C(=O)O (stereo unspecified) | -5.13% (inactive) | 
CC(=O)O[C@]1(C(C)=O)CC[C@H]2[C@@H]3C[C@H](C)C4=CC(=O)CC[C@]4(C)[C@H]3CC[C@@]21C |  | 15.8 µM (active)
Nc1ccc(C(=O)O)cc1 |  | inactive
CN(C)/N=N/c1nc[nH]c1C(N)=O | -25% (inactive) | 
C[C@]12CC[C@@H]3c4ccc(O)cc4CC[C@H]3[C@@H]1CC[C@@H]2O | 24.6% (inactive) | 
O=c1ccc2ccccc2o1 | -6.37% (inactive) | 
O=C(O)CCCCC(=O)O | -3.01% (inactive) | 

Reference: PubChem BioAssay (NCATS)
